Results as given in PubChem BioAssay AID1209 (Sanford-Burnham Center for Chemical Genomics, 2008).
The campaign covered roughly 190,000 compounds. About 810 (0.43%) were called active. Rule as the data show it: active = inhibition above about 50%; inactive = the rest. What follows is part of a selection rich in actives, with near analogues and random picks from the rest.

Molecular target: Mannose-6-phosphate isomerase (Homo sapiens) (UniProt P34949)
Assay: MPI enzyme activity inhibition – biochemical, fluorescence intensity, coupled assay, primary screen (AID 1209);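 also: plate controls were DMSO vehicle for no effect and wells lacking substrate for full effect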
Conditions: purified PMI enzyme, at 20 µM, active compounds read high

Mannose-6-phosphate isomerase (Homo sapiens), sequence (P34949 whole entry, looked up): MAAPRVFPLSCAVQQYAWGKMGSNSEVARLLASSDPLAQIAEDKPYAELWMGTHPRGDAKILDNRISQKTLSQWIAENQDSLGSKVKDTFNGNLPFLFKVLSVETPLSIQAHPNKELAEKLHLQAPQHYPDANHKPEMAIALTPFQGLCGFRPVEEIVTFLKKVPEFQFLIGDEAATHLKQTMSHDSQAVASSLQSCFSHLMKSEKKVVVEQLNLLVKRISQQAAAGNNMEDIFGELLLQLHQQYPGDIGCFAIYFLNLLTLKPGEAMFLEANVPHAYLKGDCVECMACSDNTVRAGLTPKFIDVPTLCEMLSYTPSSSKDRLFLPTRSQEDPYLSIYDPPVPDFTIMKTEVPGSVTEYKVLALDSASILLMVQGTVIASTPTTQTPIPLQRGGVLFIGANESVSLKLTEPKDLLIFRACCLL

inhibition, inactive:
Cc1oc2c(c1C(=O)N1CCC(C)CC1)C(=O)c1ccccc1C2=O 1.3%
CCC(=O)NC(c1cccs1)c1ccc2cccnc2c1O (configuration not stated) 33.8%
O=C(NCCN1CCOCC1)c1cc2cc([N+](=O)[O-])ccc2s1 5.6%
CCN(CC#CCC(O)(c1ccccc1)C1CCCC1)C(C)C (configuration not stated) 7.4%
Cc1ccc2c(c1)CCCN2C(=O)c1ccco1 0.8%
CCOC(=O)c1c(C)oc2c1C(=O)c1ccccc1C2=O -48.2%
Cc1ccc(S(=O)(=O)N2CCN(C(=O)/C=C/c3ccco3)CC2)cc1 26%
Cc1cc(C)nc(SCC(=O)c2ccc([N+](=O)[O-])cc2)n1 -11.2%
O=C(CCc1nnc(C2CCCCC2)o1)NCc1ccc(F)c(F)c1 -5.7%
CN1c2ccsc2C(O)=C(C(=S)Nc2ccccc2)S1(=O)=O 19.6%
CCCNCC(O)Cn1c2ccccc2n2c(=O)cc(C)c(C#N)c12 (configuration not stated) -6%
CN(C)/C=C(\C(=O)c1ccc(F)cc1F)c1nnnn1-c1ccccc1 -3.7%
CN=c1scc(-c2ccccc2F)n1/N=C/c1ccc[nH]1 -16.2%
CCc1nc(SC)[nH]c(=O)c1C -10.9%
O=C(O)[C@@H]1CSC2(CCSC2)N1 (some centres not stated) -0.6%
O=C(O)c1ccccc1Cc1nc2cc(Cl)ccc2c(=O)[nH]1 -7.4%
COC(=O)C1=C(C(=O)OC)SC2(S1)C(C(=O)OC)=C(C(=O)OC)SC1=C2c2cc(C)cc(C)c2NC1(C)C 18.1%
COC(=O)C1=C(N)Oc2cc(C)n(C)c(=O)c2C1c1ccc(Cl)cc1 (configuration not stated) 1.3%
CCOC(=O)c1c(C)n(C)c2cc(OCCN(CC)CC)ccc12 10.9%
Cc1cc(N/N=C/c2ccccc2)nc(NCc2ccccc2)n1 21.5%
CC1=C(C)C(=O)C(CCCCC#CCCCC#CCO)=C(C)C1=O -13.9%
O=C(c1ccc(Cl)cc1)c1ccc(CN2C(=O)c3ccccc3C2=O)o1 6.4%
CCOC(=O)c1c(NC(=O)Nc2ccccc2)sc(C)c1C 12.6%
CCOC(=O)c1nn(-c2ccccc2)c(=O)c2c(N)scc12 36.2%
CC(=O)NC(CCS(C)(=O)=O)C(=O)Nc1ccccc1 (configuration not stated) 7.8%
COc1ccc(OC)c(C2CC(=O)N3CN(c4cccc(Cl)c4)CSC3=C2C#N)c1 (configuration not stated) 16.5%
COc1ccc(OC)c(C(C)NC(=O)c2ccco2)c1 (configuration not stated) 7%
COc1ccccc1NS(=O)(=O)c1cc(NC(=O)Nc2cccc(C)c2)ccc1N1CCCCC1 0.3%
O=C(CN1CCCCC1)NCCNc1ccc(C(F)(F)F)cc1[N+](=O)[O-] 3.9%
O=C(O)c1ccc(-c2nc(-c3ccc(Cl)c(Cl)c3)cs2)cc1 -3.3%
O=C1c2ccccc2C(=O)N1CN(C(=O)c1ccccc1[N+](=O)[O-])c1ccc(F)cc1 13.9%
Cc1cc(-c2ccco2)n(CC(=O)NCc2ccco2)n1 -9.3%
COc1ccc(NC(=O)N2CCCC2C(=O)Nc2ccc(C)cc2)cc1 (configuration not stated) 1.2%
O=C(c1cn[nH]c1)c1cc(F)ccc1O 12.2%
Cc1csc(NC(=O)C2CCCN(S(=O)(=O)c3ccc4c(c3)oc(=O)n4C)C2)n1 (configuration not stated) 13.4%
N#CCN1CCCC(C(N)=O)C1 (configuration not stated) -5.3%
Oc1ccc2ccccc2c1/C=N/n1cnnc1 15.7%
O=C(NCc1ccncc1)Nc1cc(Cl)ccc1Cl 8.5%
C=CCNC(=S)NNC(=O)c1ccc(=O)n(Cc2ccccc2)c1 -1.4%
COC(=O)[C@H](CC(C)C)NC(=O)CCc1nnc(COc2ccccc2)o1 -1.7%
Cc1cc(C(=O)N/N=C/c2cc(N=Nc3ccccc3)ccc2O)n[nH]1 4.9%
N#C/C(=C\c1ccccc1)C(=O)NC(=O)Oc1ccccc1 11.3%
Cc1ccc2nc(SCC(=O)NC(=O)NCc3ccco3)[nH]c2c1 6.4%
COc1cccc(-c2ccc(SCC(=O)NCCc3ccccc3)nn2)c1 1.9%
O=C(CSc1nccc(-c2ccc(Br)cc2)n1)NCCc1ccccc1 0.8%
Oc1ccc(/C=N/Nc2cc(N3CCCC3)nc(N3CCCC3)n2)cc1 32%
CC(C)(C=O)C1=CC(=O)c2ccccc2C1=O -17.2%
Nc1nncn1C(=O)CCCN1C(=O)c2ccccc2C1=O 5.4%
CCOc1cc(CNc2ccc(N3CCOCC3)cc2)cc(Br)c1OCC 6.4%
Cc1cc(C)nc(N2CCCC(C(=O)Nc3nnc(C)s3)C2)n1 (configuration not stated) -13.6%
O=C(NCc1ccccn1)c1ccc(N2CCCC2)c([N+](=O)[O-])c1 -10.4%

inhibition, active:
O=c1c(O[C@@H]2O[C@H](CO)[C@H](O)[C@H](O)[C@H]2O)c(-c2ccc(O)c(O)c2)oc2cc(O)cc(O)c12 61.3%
O=C(CCc1ccc(S(=O)(=O)N2CCOCC2)cc1)N/N=C/c1ccc(O)c(O)c1O 57.6%
Cc1cc(NC(=O)NC2(C(F)(F)F)Oc3ccc(Cl)cc3O2)no1 (configuration not stated) 52%
Cc1ccc(/C=N/N(C)C2=NS(=O)(=O)c3ccccc32)o1 107%
O=C(/N=C1\NC(=O)C(F)(C(F)(F)F)S1)NC1CCCCC1 (configuration not stated) 74.7%
CC1=C/C(=N\OS(=O)(=O)c2ccccc2)C=CC1=O 96.1%
CCOc1cc2c(C#N)c(N3CCNCC3)nc(N)c2c(N)n1 65.4%
Oc1c(CN2CCCCC2)cc(Br)c2cccnc12 51.6%
O=C(N/N=C/c1ccc(N2CCOCC2)o1)c1cccc([N+](=O)[O-])c1 79%
O=C(O)/C=C/C(=O)c1ccc2c(c1)NC(=O)CO2 64.4%
Cc1cccc(Oc2c([N+](=O)[O-])c(=O)n(C)c3ccccc23)c1 76%
